Common to all, as to assay: DAPPL (digital affinity profiling via proximity ligation, sequencing); 10 mM Tris-HCl pH 7.5, 50 mM NaCl, 1 mM DTT, 4% glycerol, room temperature, 30 min; GST-TFs on glutathione beads, 16-mer random dsDNA library, 0.1% formaldehyde crosslink after washing; high values mean tight binding
The target in one test is T1, FEV (Homo sapiens, UniProt Q99581 1-238).
T1 sequence: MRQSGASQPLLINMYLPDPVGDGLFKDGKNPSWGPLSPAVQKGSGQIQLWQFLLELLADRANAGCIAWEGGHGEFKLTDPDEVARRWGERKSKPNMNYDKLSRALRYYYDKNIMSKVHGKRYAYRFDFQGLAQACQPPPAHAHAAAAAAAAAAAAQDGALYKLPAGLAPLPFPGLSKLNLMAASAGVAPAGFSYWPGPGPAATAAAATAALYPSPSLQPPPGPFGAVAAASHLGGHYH
The conditions noted are these: protein: recombinant; tags: N-terminal GST; dsDNA, one strand shown. The procedure, abridged:
(§1)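 GST fusions of human transcription factors were expressed in yeast and captured with glutathione beads. Once given DNA barcodes and pooled alongside a tag-only sample, they were incubated for 30 min at room temperature with 200 nmole of a random double-stranded 16-mer DNA library in Tris/NaCl/DTT/glycerol buffer, then washed, crosslinked (0.1% formaldehyde), proximity-ligated, PCR-amplified and sequenced on an Illumina NextSeq500. The binding signal of each hexamer is its read frequency for a factor divided by its frequency for the tag-only sample.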

The next test addresses ETV5 (Homo sapiens, UniProt P41161 1-510). To be noted: protein: recombinant; tags: N-terminal GST; dsDNA, one strand shown. In short, it runs like this:
as §1

The next test addresses HSF1 (Homo sapiens, UniProt Q00613 1-529). The conditions noted are these: protein: recombinant; tags: N-terminal GST; chain copies: 3; dsDNA, one strand shown. In short, it runs like this:
as §1

The next test concerns the target T2, SPIC (Homo sapiens, UniProt Q8N5J4 1-248).
T2 sequence: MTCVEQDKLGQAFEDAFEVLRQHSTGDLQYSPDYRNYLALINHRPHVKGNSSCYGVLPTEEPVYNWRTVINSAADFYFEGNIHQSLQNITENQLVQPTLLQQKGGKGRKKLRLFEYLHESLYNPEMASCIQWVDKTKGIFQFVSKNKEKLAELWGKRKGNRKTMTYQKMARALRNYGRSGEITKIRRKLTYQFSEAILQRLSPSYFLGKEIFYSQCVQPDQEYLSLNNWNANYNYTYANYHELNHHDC
To be noted: protein: recombinant; tags: N-terminal GST; dsDNA, one strand shown. The procedure, abridged:
as §1

The next test has as its target ELF4 (Homo sapiens, UniProt Q99607 1-663). To be noted: protein: recombinant; tags: N-terminal GST; dsDNA, one strand shown. The procedure, abridged:
as §1

The target of another test is T3, ELK4 (Homo sapiens, UniProt P28324-2 1-405).
T3 sequence: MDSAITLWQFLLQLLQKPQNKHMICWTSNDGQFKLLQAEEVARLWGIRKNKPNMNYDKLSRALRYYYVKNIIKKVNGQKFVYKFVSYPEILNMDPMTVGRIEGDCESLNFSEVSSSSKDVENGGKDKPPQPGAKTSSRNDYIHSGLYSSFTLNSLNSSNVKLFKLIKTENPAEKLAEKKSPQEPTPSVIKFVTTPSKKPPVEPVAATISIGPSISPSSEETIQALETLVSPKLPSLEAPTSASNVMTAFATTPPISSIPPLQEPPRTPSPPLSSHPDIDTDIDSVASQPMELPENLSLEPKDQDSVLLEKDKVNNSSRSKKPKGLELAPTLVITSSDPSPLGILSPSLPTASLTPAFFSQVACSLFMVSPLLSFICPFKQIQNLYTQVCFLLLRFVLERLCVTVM
To be noted: protein: recombinant; tags: N-terminal GST; dsDNA, one strand shown. In short, it runs like this:
as §1

The next test addresses T4, ETV2 (Homo sapiens, UniProt O00321 1-342).
T4 sequence: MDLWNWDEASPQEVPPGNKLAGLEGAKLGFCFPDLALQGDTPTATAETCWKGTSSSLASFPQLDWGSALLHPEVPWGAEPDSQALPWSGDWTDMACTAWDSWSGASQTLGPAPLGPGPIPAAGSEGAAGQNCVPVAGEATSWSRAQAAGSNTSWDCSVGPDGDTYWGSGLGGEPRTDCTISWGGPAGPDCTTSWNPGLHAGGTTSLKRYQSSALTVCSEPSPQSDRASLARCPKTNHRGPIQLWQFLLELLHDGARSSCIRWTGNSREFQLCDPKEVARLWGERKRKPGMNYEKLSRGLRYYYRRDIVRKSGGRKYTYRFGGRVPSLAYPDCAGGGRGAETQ
To be noted: protein: recombinant; tags: N-terminal GST; dsDNA, one strand shown. In short, it runs like this:
as §1

A further test deals with T5, ELF3 (Homo sapiens, UniProt P78545 1-371).
T5 sequence: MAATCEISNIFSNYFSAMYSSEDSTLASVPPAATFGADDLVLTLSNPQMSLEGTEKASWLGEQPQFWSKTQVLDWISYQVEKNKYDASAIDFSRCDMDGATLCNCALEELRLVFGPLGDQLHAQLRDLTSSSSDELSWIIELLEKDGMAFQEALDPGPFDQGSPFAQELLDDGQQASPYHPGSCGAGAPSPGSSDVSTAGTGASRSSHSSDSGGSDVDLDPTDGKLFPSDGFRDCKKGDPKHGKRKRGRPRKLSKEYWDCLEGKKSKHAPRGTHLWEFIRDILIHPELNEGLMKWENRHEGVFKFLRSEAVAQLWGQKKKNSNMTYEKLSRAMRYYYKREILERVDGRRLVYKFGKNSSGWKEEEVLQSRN
To be noted: protein: recombinant; tags: N-terminal GST; dsDNA, one strand shown. The procedure, abridged:
as §1

A further test has as its target CRX (Homo sapiens, UniProt O43186 1-299). To be noted: protein: recombinant; tags: N-terminal GST; dsDNA, one strand shown. In short, it runs like this: as §1
The target in a further test is ETV1 (Homo sapiens, UniProt P50549 1-477). To be noted: protein: recombinant; tags: N-terminal GST; dsDNA, one strand shown. In short, it runs like this:
as §1

Experimental findings from article PMC7862700, “An all-to-all approach to the identification of sequence-specific readers for epigenetic DNA modifications on cytosine” are described below.

ETV1, sequence (P50549 whole entry): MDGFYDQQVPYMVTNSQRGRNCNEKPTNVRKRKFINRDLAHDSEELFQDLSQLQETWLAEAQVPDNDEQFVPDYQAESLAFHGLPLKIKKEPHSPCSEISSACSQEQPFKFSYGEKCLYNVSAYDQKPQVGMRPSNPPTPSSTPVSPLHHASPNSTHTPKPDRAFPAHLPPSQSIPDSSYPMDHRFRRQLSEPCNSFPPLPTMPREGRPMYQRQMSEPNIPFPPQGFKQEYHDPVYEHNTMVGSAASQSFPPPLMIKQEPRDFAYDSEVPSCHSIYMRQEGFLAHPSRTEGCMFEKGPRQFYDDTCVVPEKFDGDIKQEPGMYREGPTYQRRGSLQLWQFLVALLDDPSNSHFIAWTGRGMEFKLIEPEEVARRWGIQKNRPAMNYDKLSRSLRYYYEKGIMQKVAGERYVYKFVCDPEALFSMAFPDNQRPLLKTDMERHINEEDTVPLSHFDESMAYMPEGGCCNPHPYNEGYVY
HSF1, sequence (Q00613 whole entry): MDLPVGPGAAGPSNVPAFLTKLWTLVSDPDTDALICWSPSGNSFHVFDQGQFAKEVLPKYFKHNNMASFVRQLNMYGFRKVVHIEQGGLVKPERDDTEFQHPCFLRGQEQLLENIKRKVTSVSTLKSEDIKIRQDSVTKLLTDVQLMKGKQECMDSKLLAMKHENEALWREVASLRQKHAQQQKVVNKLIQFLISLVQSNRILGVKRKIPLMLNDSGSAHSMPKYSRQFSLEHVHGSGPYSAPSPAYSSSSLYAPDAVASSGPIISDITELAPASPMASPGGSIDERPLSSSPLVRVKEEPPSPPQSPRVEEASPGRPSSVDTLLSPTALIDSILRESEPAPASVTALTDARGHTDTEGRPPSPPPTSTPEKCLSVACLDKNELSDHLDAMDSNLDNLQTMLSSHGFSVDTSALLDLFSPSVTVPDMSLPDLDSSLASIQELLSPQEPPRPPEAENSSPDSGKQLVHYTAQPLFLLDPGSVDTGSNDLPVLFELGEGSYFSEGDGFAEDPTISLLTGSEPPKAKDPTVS
ELF4, sequence (Q99607 whole entry): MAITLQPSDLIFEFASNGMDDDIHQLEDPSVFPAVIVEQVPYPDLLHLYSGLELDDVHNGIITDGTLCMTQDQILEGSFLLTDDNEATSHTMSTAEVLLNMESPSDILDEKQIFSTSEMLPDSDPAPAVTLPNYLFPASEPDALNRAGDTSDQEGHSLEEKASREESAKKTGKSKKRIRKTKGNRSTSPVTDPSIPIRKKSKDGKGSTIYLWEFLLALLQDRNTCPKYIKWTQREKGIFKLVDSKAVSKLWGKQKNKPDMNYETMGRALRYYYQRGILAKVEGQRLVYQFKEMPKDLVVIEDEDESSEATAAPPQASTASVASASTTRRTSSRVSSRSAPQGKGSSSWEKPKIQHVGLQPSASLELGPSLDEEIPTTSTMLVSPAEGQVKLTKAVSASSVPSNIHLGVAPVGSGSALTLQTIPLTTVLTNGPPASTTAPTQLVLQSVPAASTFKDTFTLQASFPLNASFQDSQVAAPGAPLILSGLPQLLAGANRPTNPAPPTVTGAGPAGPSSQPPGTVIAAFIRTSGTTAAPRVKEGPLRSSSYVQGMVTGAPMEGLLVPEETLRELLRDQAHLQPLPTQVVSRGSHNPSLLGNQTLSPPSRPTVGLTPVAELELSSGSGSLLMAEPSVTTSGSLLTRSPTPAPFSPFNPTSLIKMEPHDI
CRX, sequence (O43186 whole entry): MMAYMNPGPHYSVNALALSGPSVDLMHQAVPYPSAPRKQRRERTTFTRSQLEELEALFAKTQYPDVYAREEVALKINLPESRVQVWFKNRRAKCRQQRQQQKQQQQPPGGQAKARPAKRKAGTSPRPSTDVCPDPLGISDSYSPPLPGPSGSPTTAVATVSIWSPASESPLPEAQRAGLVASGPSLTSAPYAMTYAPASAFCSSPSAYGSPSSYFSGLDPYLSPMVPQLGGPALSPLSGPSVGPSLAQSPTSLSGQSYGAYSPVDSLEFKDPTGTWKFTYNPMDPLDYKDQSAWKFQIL
ETV5, sequence (P41161 whole entry): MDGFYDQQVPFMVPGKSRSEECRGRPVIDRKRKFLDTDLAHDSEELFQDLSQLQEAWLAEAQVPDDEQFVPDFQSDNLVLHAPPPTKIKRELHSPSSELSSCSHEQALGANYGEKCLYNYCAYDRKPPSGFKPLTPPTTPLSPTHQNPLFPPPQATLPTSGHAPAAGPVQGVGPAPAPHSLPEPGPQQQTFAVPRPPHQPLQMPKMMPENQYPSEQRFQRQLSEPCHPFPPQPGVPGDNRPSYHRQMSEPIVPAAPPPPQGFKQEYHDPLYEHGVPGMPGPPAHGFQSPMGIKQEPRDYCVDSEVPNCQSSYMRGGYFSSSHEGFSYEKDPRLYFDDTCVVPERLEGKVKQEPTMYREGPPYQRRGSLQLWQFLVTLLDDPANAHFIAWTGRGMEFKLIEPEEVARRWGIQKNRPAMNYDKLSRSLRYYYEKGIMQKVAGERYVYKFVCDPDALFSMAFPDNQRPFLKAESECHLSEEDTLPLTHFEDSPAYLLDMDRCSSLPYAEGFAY

TGCGAT: the binding signal with FEV is 1.08 fold enrichment (6-mer frequency, TF over GST control); in the test with ETV5, 1.1 fold enrichment (6-mer frequency, TF over GST control); in the test with HSF1, 1.23 fold enrichment (6-mer frequency, TF over GST control); with SPIC, 1.3 fold enrichment (6-mer frequency, TF over GST control); in the test with ELF4, 1.2 fold enrichment (6-mer frequency, TF over GST control); with ELK4 it was 1.2 fold enrichment (6-mer frequency, TF over GST control). Moreover, the binding signal with ETV2 is 1.17 fold enrichment (6-mer frequency, TF over GST control); in the test with ELF3 it was 1.03 fold enrichment (6-mer frequency, TF over GST control); with CRX, 1.43 fold enrichment (6-mer frequency, TF over GST control); with ETV1 it was 1.06 fold enrichment (6-mer frequency, TF over GST control).
Take ATCGAT: the binding signal in the test with FEV is 1.02 fold enrichment (6-mer frequency, TF over GST control); with ETV5, 1.17 fold enrichment (6-mer frequency, TF over GST control); with HSF1, 1.26 fold enrichment (6-mer frequency, TF over GST control); in the test with SPIC, 1.2 fold enrichment (6-mer frequency, TF over GST control); in the test with ELF4 it was 1.17 fold enrichment (6-mer frequency, TF over GST control); with ELK4, 1.23 fold enrichment (6-mer frequency, TF over GST control). In addition, the binding signal is 1.08 fold enrichment (6-mer frequency, TF over GST control) with ETV2; 1.19 fold enrichment (6-mer frequency, TF over GST control) in the test with ELF3; 1.25 fold enrichment (6-mer frequency, TF over GST control) with CRX; 1.07 fold enrichment (6-mer frequency, TF over GST control) with ETV1.
Turning to GATTAC, the binding signal with FEV is 1.05 fold enrichment (6-mer frequency, TF over GST control); in the test with ETV5, 1.06 fold enrichment (6-mer frequency, TF over GST control); with HSF1 it was 2.08 fold enrichment (6-mer frequency, TF over GST control); with SPIC, 1.13 fold enrichment (6-mer frequency, TF over GST control); with ELF4 it was 1.08 fold enrichment (6-mer frequency, TF over GST control); in the test with ELK4 it was 1.23 fold enrichment (6-mer frequency, TF over GST control). In addition, the binding signal is 1.1 fold enrichment (6-mer frequency, TF over GST control) with ETV2; 1.04 fold enrichment (6-mer frequency, TF over GST control) in the test with ELF3; 3.27 fold enrichment (6-mer frequency, TF over GST control) with CRX; 1.1 fold enrichment (6-mer frequency, TF over GST control) in the test with ETV1.
On to GTAAAC, for which the binding signal with FEV was 1.17 fold enrichment (6-mer frequency, TF over GST control); with ETV5, 1.18 fold enrichment (6-mer frequency, TF over GST control); with HSF1, 1.03 fold enrichment (6-mer frequency, TF over GST control); with SPIC it was 1.23 fold enrichment (6-mer frequency, TF over GST control); with ELF4, 1.23 fold enrichment (6-mer frequency, TF over GST control); with ELK4, 1.27 fold enrichment (6-mer frequency, TF over GST control). The binding signal was 1.15 fold enrichment (6-mer frequency, TF over GST control) with ETV2; 1.38 fold enrichment (6-mer frequency, TF over GST control) with ELF3; 1.07 fold enrichment (6-mer frequency, TF over GST control) with CRX; 1.22 fold enrichment (6-mer frequency, TF over GST control) in the test with ETV1.
On to TGTAAT, for which the binding signal with FEV was 1.12 fold enrichment (6-mer frequency, TF over GST control); in the test with ETV5, 1.17 fold enrichment (6-mer frequency, TF over GST control); in the test with HSF1 it was 1.39 fold enrichment (6-mer frequency, TF over GST control); with SPIC, 1.27 fold enrichment (6-mer frequency, TF over GST control); with ELF4 it was 1.23 fold enrichment (6-mer frequency, TF over GST control); with ELK4, 1.21 fold enrichment (6-mer frequency, TF over GST control). In addition, the binding signal in the test with ETV2 is 1.26 fold enrichment (6-mer frequency, TF over GST control); with ELF3, 1.26 fold enrichment (6-mer frequency, TF over GST control); in the test with CRX, 1.79 fold enrichment (6-mer frequency, TF over GST control); with ETV1 it was 1.17 fold enrichment (6-mer frequency, TF over GST control).
Take CGAATA: the binding signal with FEV is 1.16 fold enrichment (6-mer frequency, TF over GST control); in the test with ETV5 it was 1.07 fold enrichment (6-mer frequency, TF over GST control); with HSF1, 1.87 fold enrichment (6-mer frequency, TF over GST control); with SPIC, 1.26 fold enrichment (6-mer frequency, TF over GST control); with ELF4 it was 1.11 fold enrichment (6-mer frequency, TF over GST control); with ELK4, 1.25 fold enrichment (6-mer frequency, TF over GST control). The binding signal was 1.29 fold enrichment (6-mer frequency, TF over GST control) with ETV2; 1.07 fold enrichment (6-mer frequency, TF over GST control) with ELF3; 1.31 fold enrichment (6-mer frequency, TF over GST control) with CRX; 1.19 fold enrichment (6-mer frequency, TF over GST control) with ETV1.
For GATTCA, the binding signal with FEV is 1.08 fold enrichment (6-mer frequency, TF over GST control); in the test with ETV5, 1.08 fold enrichment (6-mer frequency, TF over GST control); with HSF1, 1.13 fold enrichment (6-mer frequency, TF over GST control); with SPIC it was 1.14 fold enrichment (6-mer frequency, TF over GST control); with ELF4 it was 1.15 fold enrichment (6-mer frequency, TF over GST control); in the test with ELK4, 1.24 fold enrichment (6-mer frequency, TF over GST control). Also, the binding signal with ETV2 is 1.08 fold enrichment (6-mer frequency, TF over GST control); with ELF3 it was 1.26 fold enrichment (6-mer frequency, TF over GST control); with CRX, 1.13 fold enrichment (6-mer frequency, TF over GST control); in the test with ETV1 it was 1.15 fold enrichment (6-mer frequency, TF over GST control).
